Assay outcomes as filed in PubChem BioAssay.
Only some compounds are listed: those with a hit (about 18% of all), similar ones and a draw of the others.
CtBP-E1A blk = inhibitors of CtBP/E1A interaction. AlphaScreen GST-E1A/His-CtBP binding, 1536-well; stronger effect = lower value. 0.49% of 340,000 active. activity change, % (no concentration beside the values); in the data active = activity change below about -65%; inconclusive = mostly about -30% to -63%
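Protein mix (5X: 125 nM each GST-E1A, His-CtBP) was incubated with pinned compound 2 h at 37 deg C in dark, in 50 mM Tris pH 8.0 buffer with 300 mM NaCl. Glutathione donor and nickel acceptor beads followed; AlphaScreen signal read after 1 h.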
DT40 TDP1 no CPT = qHTS for Inhibitors of human tyrosyl-DNA phosphodiesterase 1 (TDP1): qHTS in cells in absence of CPT. 15% of 420,000 active. Potency, µM (top dose mostly 46.2 µM), usual class: inhibitors. DT40 Tdp1-/- hTDP1 cells, no CPT, ATP luminescence, 48 h. AID 686978, 2013; note: nearly all actives have a fitted effect of over 55% in size
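Luminescent ATP content (CellTiter-Glo) served as the growth readout. Knockout chicken DT40 cells expressing human TDP1 were exposed to compounds without camptothecin for a minimum 48 hr at 37 °C.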
TDP1 block = TDP1 (human) enzyme inhibition; AID 485290; Q9NUW8; 0.28% of 350,000 active; Potency, µM (series often up to 130 µM), usual class: inhibitors; recombinant TDP1, AlphaScreen DNA substrate cleavage; note: nearly all actives have a fitted effect of over 40% in size
Target sequence (Q9NUW8 whole entry, looked up): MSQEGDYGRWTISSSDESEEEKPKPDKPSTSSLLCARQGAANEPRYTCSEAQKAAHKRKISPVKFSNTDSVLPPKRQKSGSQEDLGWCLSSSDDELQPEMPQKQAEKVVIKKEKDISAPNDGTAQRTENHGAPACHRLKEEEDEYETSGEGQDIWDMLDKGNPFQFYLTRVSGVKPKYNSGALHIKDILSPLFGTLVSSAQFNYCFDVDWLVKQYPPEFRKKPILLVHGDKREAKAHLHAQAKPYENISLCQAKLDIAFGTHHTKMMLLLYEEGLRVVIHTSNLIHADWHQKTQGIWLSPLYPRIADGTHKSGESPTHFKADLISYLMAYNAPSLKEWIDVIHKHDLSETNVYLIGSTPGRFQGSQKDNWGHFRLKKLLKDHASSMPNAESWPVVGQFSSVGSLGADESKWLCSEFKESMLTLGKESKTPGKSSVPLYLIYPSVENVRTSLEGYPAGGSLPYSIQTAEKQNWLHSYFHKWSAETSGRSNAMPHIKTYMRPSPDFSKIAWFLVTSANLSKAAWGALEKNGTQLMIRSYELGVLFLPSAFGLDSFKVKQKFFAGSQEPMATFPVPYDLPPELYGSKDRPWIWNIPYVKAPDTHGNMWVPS
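Tdp1 1 nM final; 15 min RT w/ cpd; substrate 15 nM, 5 min; beads 10 ug/ml, 10 min; AlphaScreen read. Neg ctrl: no enzyme.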
IL1B secr inh = inhibitors of inflammasome signaling (IL-1 beta secretion); THP-1 LPS/ATP IL-1B secretion, AlphaLISA, 16 h; stronger effect = lower value; activity change, % at 57.5 µM; 4.7% of 360,000 active; AID 743279; in the data active = activity change below about -50%; inconclusive = mostly about -30% to -49%
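THP-1 cells pretreated 1 hr with compounds (up to 57.5 uM final), then stimulated with LPS (250 ng/mL final) plus ATP (1.25 mM final); secreted IL-1B measured by AlphaLISA after 16 hr, decreased signal indicating inhibition.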
DT40 TDP1 CPT = growth inhibition of DT40 Tdp1-/-;hTDP1 cells with camptothecin (screen for TDP1 inhibitors) | chicken DT40 Tdp1-/-;hTDP1 cells + 20 nM CPT, ATP luminescence, 48 h | Potency, µM (highest dose often 46.2 µM), most hits filed as inhibitors | 12% of 420,000 active; note: nearly all actives have a fitted effect of over 55% in size
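Cell growth measured by CellTiter-Glo luminescence after a minimum 48 h, 37 C compound exposure with 20 nM CPT in Tdp1-knockout DT40 cells stably expressing hTDP1, seeded 400/well; qHTS titration format.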
Six1-Eya2 blk = Six1/Eya2 interaction inhibition; Q15475+O00167; activity change, % (no concentration beside the values); AlphaScreen GST-Six1/His-Eya2 binding, biochemical; stronger effect = lower value; 0.56% of 360,000 active; in the data active = activity change below about -65%; inconclusive = mostly about -30% to -63%
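Six1/Eya2 binding was read as AlphaScreen signal after compounds were pinned into GST-Six1 plus His-tagged Eya2 (5X stock 250/500 nM) in pH 8.0 Tris/NaCl/TCEP buffer, beads added, then incubated 1 h, 37 C, dark.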
Of the large screens only hits and unclear results are named; the others gave an inactive call. Unless noted, calls come from the whole dose curve; as a rule, active = well fitted curve in the direction sought with a large enough effect; inconclusive = small, poorly fitted or top-dose-only effect, or another doubt; inactive = no such curve, though single readings can be large; an effect the other way counts as inactive or inconclusive.

CCOC(=O)c1c(C)oc2c1c1c(c3ccccc32)OCN(Cc2ccccn2)C1	DT40 TDP1 no CPT inconclusive, IL1B secr inh -75.3, DT40 TDP1 CPT inconclusive, Six1-Eya2 blk inconclusive
CC(=O)n1cc(C=O)c2ccccc21	none (no result: CtBP-E1A blk, TDP1 block, IL1B secr inh, Six1-Eya2 blk)
Cc1nn(C(C)C)c(C)c1CN1CCC(C(=O)Nc2cccc(-c3cccc(F)c3)c2)CC1	DT40 TDP1 no CPT inconclusive, IL1B secr inh -52, DT40 TDP1 CPT 23µM
Cc1onc(-c2ccccc2)c1C(=O)NC1CCCCC1C (configuration not stated)	DT40 TDP1 CPT inconclusive (no result: TDP1 block)
C=CCSc1nnc(-c2ccccc2N=Cc2c(C)[nH]n(-c3ccccc3)c2=O)c(=O)[nH]1	DT40 TDP1 no CPT inconclusive, DT40 TDP1 CPT inconclusive
COc1ccc(N=Cc2c(O)n(-c3ccc(OC)cc3)c(=O)c3ccccc23)cc1	none
CCc1nn(CC(=O)NCCN(CC(C)C)CC(C)C)c(=O)c2cc3sc(C)cc3n12	DT40 TDP1 no CPT 21µM, DT40 TDP1 CPT 15µM (no result: CtBP-E1A blk, IL1B secr inh, Six1-Eya2 blk)
Cc1ccc(NC(=O)CSc2ncnc3ccccc23)cc1S(=O)(=O)N1CCOCC1	DT40 TDP1 no CPT 14.6µM, IL1B secr inh -100.3, DT40 TDP1 CPT inconclusive
O=C(Nc1csc([N+](=O)[O-])c1)Nc1c(Cl)cccc1Cl	DT40 TDP1 no CPT 16.4µM, DT40 TDP1 CPT inconclusive (no result: CtBP-E1A blk, TDP1 block)
NC(=O)C1CCN(C(=O)CCC(=O)c2ccc(F)cc2)CC1	none (no result: CtBP-E1A blk, TDP1 block)
Cc1ccc(Cl)cc1N1CCN(C(=O)c2ccc(CS(=O)Cc3ccc(Cl)cc3)o2)CC1 (configuration not stated)	DT40 TDP1 no CPT inconclusive, IL1B secr inh inconclusive, DT40 TDP1 CPT 13µM
C=CCn1c(C)cc(C2=NNC(=Nc3ccc(C)cc3)SC2)c1C	DT40 TDP1 no CPT inconclusive, DT40 TDP1 CPT inconclusive
CC(C)c1ccc(NC(=O)CSC(C)c2nc3ccccc3c(=O)[nH]2)cc1 (configuration not stated)	DT40 TDP1 no CPT inconclusive
CC(C)C[C@H]1CN([C@@H](Cc2ccc(O)cc2)CN2CCC[C@@H]2CN2C(=S)NC[C@@H]2Cc2ccccc2)C(=S)N1CCc1ccccc1	DT40 TDP1 no CPT 6.5µM, DT40 TDP1 CPT 6.5µM (no result: TDP1 block)
CN(C)CCCN(C(=O)c1cc2ccccc2oc1=O)c1nc2c(F)cccc2s1	none
CCOC(=O)C1(Cc2cccc(OC)c2)CCN(Cc2ccccc2)CC1	DT40 TDP1 no CPT inconclusive, DT40 TDP1 CPT inconclusive (no result: TDP1 block)
Cc1ccc(NC(=O)COc2ncnc3ccccc23)cc1S(=O)(=O)N1CCOCC1	DT40 TDP1 no CPT inconclusive
O=C(NC12CC3CC(CC(C3)C1)C2)c1cccc([N+](=O)[O-])c1	none
O=c1[nH]c(C2CCN(S(=O)(=O)c3ccc(C(F)(F)F)cc3)CC2)nc2c1nnn2Cc1ccc(F)cc1	DT40 TDP1 no CPT inconclusive, IL1B secr inh -57, DT40 TDP1 CPT inconclusive (no result: TDP1 block)
Cc1ccc(S(=O)(=O)N(C)C)cc1NC(=O)COC(=O)/C=C/c1cnc2ccccc2n1	none
OCCCc1nc2ccccc2n1Cc1ccccc1	DT40 TDP1 CPT inconclusive (no result: TDP1 block)
COc1ccc(OC)c(-c2oc3ccccc3c(=O)c2O)c1	DT40 TDP1 no CPT inconclusive
Cc1ccc(S(=O)(=O)N(C)C)cc1NC(=O)c1cc(-c2ccco2)nc2ccccc12	DT40 TDP1 no CPT 18.4µM, DT40 TDP1 CPT 13µM
CCOC(=O)c1c(-c2ccccc2)nnn1-c1nc(OC)nc(N2CCOCC2)n1	DT40 TDP1 no CPT 16.4µM, DT40 TDP1 CPT 23.1µM
COc1cc(C(C)=O)ccc1OCC(=O)Nc1ccccc1N1CCCC1	DT40 TDP1 no CPT inconclusive, DT40 TDP1 CPT inconclusive, Six1-Eya2 blk inconclusive
O=C1[O][Bi][O]c2ccccc21	TDP1 block 35µM (no result: CtBP-E1A blk, IL1B secr inh, Six1-Eya2 blk)
CCn1c2ccccc2c2cc(N=C3SC(CC(=O)Nc4ccccc4OC)C(=O)N3CCOC)ccc21 (configuration not stated)	DT40 TDP1 no CPT inconclusive, DT40 TDP1 CPT inconclusive
COc1ccc(C(=O)NCCN(C)C)c2nc3ccccc3cc12	DT40 TDP1 no CPT 0.16µM, IL1B secr inh -99, DT40 TDP1 CPT 0.18µM (no result: TDP1 block)
CC(C)C[C@@H](CN1CCC[C@@H]1CN1C(=O)C(=O)NC[C@@H]1Cc1ccccc1)N1C[C@H](Cc2ccc(O)cc2)N(CC2CCCCC2)C(=O)C1=O	DT40 TDP1 no CPT inconclusive, IL1B secr inh -75, DT40 TDP1 CPT inconclusive (no result: TDP1 block)
O=C(c1ccc(CS(=O)c2cccc(Cl)c2)o1)N1CCCCCC1 (configuration not stated)	DT40 TDP1 no CPT 23.1µM
CCOc1ccc(NC(=O)Nc2cccs2)cc1	DT40 TDP1 no CPT 18.4µM, DT40 TDP1 CPT 10.3µM
Cc1cnc(CNc2cc(-c3ccccc3C)ncn2)cn1	none (no result: CtBP-E1A blk, TDP1 block, IL1B secr inh, Six1-Eya2 blk)
COc1ccc2c(c1)C(SCC(=O)NCCc1ccc(Cl)cc1)CC(C)(C)O2 (configuration not stated)	DT40 TDP1 no CPT inconclusive, DT40 TDP1 CPT 16.4µM
COc1ccccc1N(C(=O)CCl)c1cn(C(C)=O)c2ccccc12	DT40 TDP1 no CPT 4.6µM, IL1B secr inh -60, DT40 TDP1 CPT 4.6µM (no result: CtBP-E1A blk)
CCCc1nc(NC(C)=O)c(C#N)c(-c2ccco2)c1CC	none
COc1ccc(-c2csc(NC3=NCCCCC3)n2)cc1	none
CCOC(=O)COc1nc(OC)nc(N2CCOCC2)n1	none
CCN(CC)CCCN(Cc1cc2cc(OC)ccc2[nH]c1=O)C(=O)Nc1ccccc1	DT40 TDP1 no CPT inconclusive, DT40 TDP1 CPT inconclusive (no result: TDP1 block)
Cc1ccc(C(=O)c2cc([N+](=O)[O-])ccc2N2CCCCC2)cc1C	DT40 TDP1 no CPT 5.2µM, DT40 TDP1 CPT 3.3µM
Cc1ccc(S(=O)(=O)N(C)C)cc1NC(=O)c1ccncc1	none
Cc1cn([C@@H](CCCCNC(=O)OC(C)(C)C)C(=O)NCCCCCCCCCCC(=O)N2CCN(C(=O)OC(C)(C)C)CC2)nn1	DT40 TDP1 no CPT 7.3µM, DT40 TDP1 CPT 8.2µM
COc1cc(-c2oc3cc(O)ccc3c(=O)c2O)ccc1O	DT40 TDP1 no CPT inconclusive, DT40 TDP1 CPT 21µM (no result: CtBP-E1A blk, IL1B secr inh, Six1-Eya2 blk)
O=C(CN1C(=O)COc2ccccc21)Nc1ccc(N2CCOCC2)cc1	none
Cc1[nH]n(-c2ccccc2)c(=O)c1C(=O)c1ccc([N+](=O)[O-])cc1	DT40 TDP1 no CPT inconclusive, DT40 TDP1 CPT inconclusive
CC(=O)Nc1ccc(NC(=O)C(C)OC(=O)C2CCN(S(=O)(=O)c3ccccc3C(F)(F)F)CC2)cc1 (configuration not stated)	none
Cc1cccc(CN2CCC(C(=O)Nc3cccc(-c4cccc(F)c4)c3)CC2)n1	DT40 TDP1 no CPT 2.9µM, IL1B secr inh inconclusive, DT40 TDP1 CPT 8.2µM
